According to PubChem BioAssay (NCI):
This is part of a sample that, as a whole, favours compounds with a hit. Of some 83,000 tested, about 20% had one in any assay.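 Cells were grown in 96-well plates and exposed to the test compound at a single concentration for 48 hours; results are reported as percent growth, with values below 10 considered active.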 A number with no mark means an inactive call. Calls of active or inactive are those of the source.

system: IGROV1 ovarian; assay: NCI-60 one-dose screen, 48 h (100 = growth as untreated, 0 = no growth, -100 = all killed); settings: 10 µM unless noted

| SMILES | growth |
| --- | --- |
| COc1ccc2[nH]cc(-c3csc4nc(-c5ccccc5)cn34)c2c1 | 41.6% |
| COc1cc(Cn2cc3c(c2)-c2onc(CN4CCCC4)c2CC3)cc(OC)c1OC | 101% |
| COC(=O)/C=C/c1c(C2(C)NC(=O)c3ccccc3N2)c(=O)oc2ccc(Cl)cc12 (stereo not drawn) | 68.1% |
| Cc1ccc2c(c1)Oc1nc(N)c(C#N)c(N)c1C2Sc1ccc(F)cc1 (stereo not drawn) | -91.3% (active) |
| COc1ccc(Cn2cc3c(c2-c2cc(OC)c(OC)c(OC)c2)CCc2c(CN4CCCC4)noc2-3)cc1 | 29.9% |
| COc1ccc(Cn2cc3c(c2-c2cc(OC)c(OC)c(OC)c2)CCc2c(CN4CCOCC4)noc2-3)cc1 | 28.3% |
| CCNC(=O)N1CCc2cc(OC)c(OCCc3ccc(OC)cc3)cc2C1c1ccc([N+](=O)[O-])cc1C (stereo not drawn) | 24.9% |
| COc1ccc([C@@H]2[C@@H](O)C(=O)N2c2cc(OC)c(OC)c(OC)c2)cc1F | 18.9% |
| Cc1ccc(-c2nnc(SCc3ccc(O)c4ncccc34)n2-c2ccccc2)cc1 | 8.07% (active) |
| COc1cc2oc(-c3cccc(C(=O)N[C@@H](CC(C)C)C(=O)OC(C)(C)C)c3)cc(=O)c2c(OC)c1OC | 71.5% |
| Cc1ccc(S(=O)(=O)N(CC[C@@H]2C[C@H]2c2cc3ccccc3o2)S(=O)(=O)c2ccc(C)cc2)cc1 | 101% |
| Brc1ccccc1/C=N/Nc1nc(N/N=C/c2ccccc2Br)nc(N2CCOCC2)n1 | 89.7% |
| CC1=NC2=NC(=O)/C(=C3/N=C(C)C=C(c4ccccc4)N3N)NN2C(c2ccccc2)=C1 | 70.1% |
| CN(C)CCN(C)c1ccc2ncc(C#Cc3cncc(C(=O)Nc4ccc(CN5CCN(C)CC5)c(C(F)(F)F)c4)c3)n2n1 | 45.5% |
| NC(N)=Nc1ccc(Oc2cccc(Nc3ccc(Br)c(C(F)(F)F)c3)c2)cn1 | -74.7% (active) |
| COc1cc(Cn2cc3c(c2)-c2onc(CN4CCOCC4)c2CC3)cc(OC)c1OC | 99.8% |
| Cc1cc(-c2ccc(Cl)cc2)n(Cc2nnc(SCC(=O)Nc3ccc(S(N)(=O)=O)cc3)n2-c2ccc([N+](=O)[O-])cc2)n1 | 96.9% |
| COc1ccc(C(=O)CSc2nc3c(c(Nc4ccc(S(N)(=O)=O)cc4)n2)CCCC3)cc1 | 112% |
| CCn1c(SCC(=O)Nc2cccc(C(=O)/C=C/c3cc(OC)c(OC)c(OC)c3)c2)nc2ccccc2c1=O | 13% |

| SMILES | growth |
| --- | --- |
| Nc1ncc(-c2ccc(NS(=O)(=O)c3ccc(Cl)c(Cl)c3)cc2)[nH]1 | 88.8% |
| Cc1nn(-c2ccccc2)c2ncnc(N/N=C/c3ccccc3O)c12 | 3.8% (active) |
| COc1cc(-c2nnc(SCc3ccc(O)c4ncccc34)n2-c2ccccc2)cc(OC)c1OC | 8.92% (active) |
| Oc1ccc(CSc2nnc(-c3ccc(Cl)cc3)n2-c2ccccc2)c2cccnc12 | 24.2% |
| CCc1ccc(SC2c3ccc(N(CC)CC)cc3Oc3nc(N)c(C#N)c(N)c32)cc1 (stereo not drawn) | -78% (active) |
| CS(=O)(=O)Nc1cc(-c2ccc3ncc(C#N)c(NCc4ccccc4O)c3c2)cnc1Cl | -41.8% (active) |
| NS(=O)(=O)c1ccc(Nc2cc(-c3ccccc3)nc(SCC(=O)c3ccccc3)n2)cc1 | 97.4% |
| c1ccc(C(c2nc3ncncc3[nH]2)N2CSc3nc4ccccc4n3C2)cc1 (stereo not drawn) | 99.9% |
| COCCNc1ccc2ncc(C#Cc3cncc(C(=O)Nc4ccc(CN5CCN(C)CC5)c(C(F)(F)F)c4)c3)n2n1 | -12% (active) |
| O=c1c2ccccc2nc(COc2ccccc2)n1NS(=O)(=O)c1ccc(Cl)cc1 | 61.7% |
| NC(N)=Nc1ccc(Oc2cccc(Nc3ccc(Cl)c(C(F)(F)F)c3)c2)cn1 | -38.2% (active) |
| O=C1CC(=O)N2CSCN(C(c3ccccc3)c3nc4ncncc4[nH]3)C2=N1 (stereo not drawn) | 99.3% |
| COc1cc(/C=N/NC(=O)c2cn(C3CC3)c3c(OC)c(N4CC5CCCNC5C4)c(F)cc3c2=O)ccc1O (stereo not drawn) | 16.4% |
| C[C@H](CCC(=O)NCc1ccc(C(=O)Nc2ccccc2N)cc1)[C@H]1CC[C@H]2[C@@H]3[C@@H](O)C[C@@H]4C[C@H](O)CC[C@]4(C)[C@H]3CC[C@]12C | 51% |
| N#Cc1cn(Cc2ccc(Cl)cc2Cl)c(C(=O)c2ccc(Br)cc2)c1N | 97.3% |
| CCNC(=O)N1CCc2cc(OC)c(OCCc3ccc(OC)nc3)cc2C1c1ccc(OC)cc1C (stereo not drawn) | 33.8% |
| C=CCn1c(-c2nc3ccc(C(=C(C#N)C#N)c4ccccc4)cc3[nH]2)cc2cc(Br)ccc21 | 65.1% |
| Cc1ccc(S(=O)(=O)NCCNc2nc(Nc3ccc(N4CCN(C)CC4)cc3)nc3ccsc23)cc1 | 108% |
| COc1cc2nc(Cl)nc(Nc3cccc(C4=Nc5c(N)nc(N)nc5NC(c5ccc(Cl)cc5)C4)c3)c2cc1OC (stereo not drawn) | 87.9% |
